Test results published in PubChem BioAssay AID540256 (National Center for Advancing Translational Sciences (NCATS), 2011).
Screen size: about 300,000 compounds; about 3,700 (1.2%) were called active. Another 20% or so got no clear call; they are omitted. Calls follow the shape of the full dose curve; tested in HEK293 cells. What follows is part of a selection rich in actives, with near analogues and random picks from the rest. Where a call stands in place of a potency, no number is given.

Test: qHTS for Inhibitors of binding or entry into cells for Lassa Virus; also: nearly all actives have a fitted effect of over 50% in size
Conditions: Lassa virus pseudotype entry inhibition, cell reporter; series mostly up to 37.9 µM
Potency is read from the fitted curve at half-maximal effect.

Row | Compound | Potency
1 | Cc1cc(S(=O)(=O)N2CCOCC2)ccc1OCC(=O)N1CCOCC1 | inactive
2 | OC(COc1ccc2ccccc2c1)Cn1cncn1 (stereo not drawn) | inactive
3 | CCC(C(=O)NC1CCCC1)N(C(=O)c1snc(C(N)=O)c1N)c1ccc2c(c1)OCCO2 (stereo not drawn) | inactive
4 | O=C(NC1CC1)c1ccc(-c2ccccc2)cc1 | inactive
5 | CS(=O)(=O)Nc1ccc(C2=NN(S(C)(=O)=O)C(c3cccs3)C2)cc1 (stereo not drawn) | inactive
6 | CC(=O)COc1ccc2c(-c3ccccc3)cc(=O)oc2c1 | inactive
7 | CC(=O)c1c(C)[nH]c(C(=O)N2CCN(S(=O)(=O)c3ccc(F)c(F)c3)CC2)c1C | inactive
8 | CC(=O)c1ccc(S(=O)(=O)NC2CC(=O)N(c3ccc4c(c3)OCCO4)C2)cc1 (stereo not drawn) | inactive
9 | COCC(C)n1c(SCc2ccc(C(=O)OC)o2)nc2ccccc2c1=O (stereo not drawn) | 10.3 µM (active)
10 | COc1cccc(-c2nnc(NC(=O)c3ccc(S(=O)(=O)N(CC(C)C)CC(C)C)cc3)o2)c1 | 7.08 µM (active)
11 | COc1cc(C(=S)N2CCOCC2)cc(OC)c1OC(=O)c1ccc([N+](=O)[O-])cc1[N+](=O)[O-] | inactive
12 | CCNC(=S)N1CCN(S(=O)(=O)c2ccc(Cl)s2)CC1 | inactive
13 | CC(=O)Nc1ccn(Cc2c(F)cccc2Cl)n1 | inactive
14 | O=C(Nc1ccccc1Cl)/C(Cl)=C(\Cl)S(=O)c1ccccc1 (stereo not drawn) | 8.91 µM (active)
15 | O=C1c2ccccc2C(=O)c2c1cccc2N1CCN(C/C=C/c2ccccc2)CC1 | inactive
16 | CC1CCN(c2ccc(-c3ccc(NC(=O)c4ccco4)cc3)nn2)CC1 | inactive
17 | CC(C)(C)OC(=O)N/N=C/c1cn(-c2ccccc2)nc1-c1cccnc1 | inactive
18 | Cc1cc(F)ccc1NC(=S)NCCc1ccccc1 | inactive
19 | O=C(Nc1cccc(S(=O)(=O)N2CCCCC2)c1)c1ccc2c(c1)OCO2 | inactive
20 | C=CCn1c(=N)n(CC(O)COc2ccc(OC)cc2)c2ccccc21 (stereo not drawn) | inactive
21 | Cc1sc2ncnc(N3CCC(C(=O)NNC(=O)c4ccc(F)cc4)CC3)c2c1C | inactive
22 | Cc1ccccc1CCNC(=O)C1CCC(=O)N(Cc2ccc(Cl)cc2)C1 (stereo not drawn) | inactive
23 | C/C(=N\NC(=O)Cc1ccc(Cl)cc1)c1ccccn1 | 8.2 µM (active)

Row | Compound | Potency
24 | CCc1nnc(SCc2c(F)cccc2Cl)c2cc3sccc3n12 | inactive
25 | C/C(=C\C(=O)c1ccc(Br)cc1)N1CCCCC1 | inactive
26 | Cc1cc(C(=O)CCl)c(C)n1CC1COc2ccccc2O1 (stereo not drawn) | inactive
27 | CC(C)(C)c1ccc(C(=O)NCC(c2ccco2)S(=O)(=O)c2ccc(F)cc2)cc1 (stereo not drawn) | 12.6 µM (active)
28 | O=C(Nc1c[nH]c(=O)[nH]c1=O)OCc1ccccc1 | inactive
29 | CN(C)CCCNC(=S)NCc1ccc(Cl)cc1 | inactive
30 | CC(Sc1nncn1C)C(=O)NCCC1=CCCCC1 (stereo not drawn) | inactive
31 | CC(=O)OC1C2(CC3N4C(=O)C5(CO)SSC4(CC31O)C(=O)N5C)OC(C)C(C)(C)C2=O (stereo not drawn) | 1.58 µM (active)
32 | COc1ccc(C(=O)NCC(c2ccco2)N2CCc3ccccc32)cc1OC (stereo not drawn) | inactive
33 | COc1ccccc1C(=O)NC(CCSC)C(=O)N1CCN(C/C=C/c2ccccc2)CC1 (stereo not drawn) | inactive
34 | CCCCCCCCn1c2c(c(=N)c3c1CCC3)CCCC2 | 5.62 µM (active)
35 | Cc1ccccc1-c1nc2scc(CCNC(=O)C(=O)Nc3ccc(F)cc3F)n2n1 | inactive
36 | CC(C)CC(=O)c1c[nH]c(C(=O)NCc2ccccc2)c1 | 7.94 µM (active)
37 | CCOc1ccc(NS(=O)(=O)c2ccc(C(=O)NC3CCN(Cc4ccccc4)CC3)cc2)cc1 | inactive
38 | COc1cc(C(=O)Nn2c(CC(C)C)nc3ccccc3c2=O)cc(OC)c1OC | inactive
39 | Cc1cccc(NC(=S)N2CCC(C(=O)c3ccc(F)cc3)CC2)c1 | inactive
40 | CCOc1ccc(S(=O)(=O)Nc2ccc(OC)nc2)cc1 | inactive
41 | O=C(Nc1ccn(Cc2ccccc2)n1)c1n[nH]c([N+](=O)[O-])c1Cl | 7.31 µM (active)
42 | O=[N+]([O-])c1ccc(C=NN=Cc2ccc([N+](=O)[O-])cc2)cc1 | inactive
43 | CCCC(=O)Nc1ccc(C(=O)N/N=C/c2ccc[nH]2)cc1 | 10 µM (active)
44 | Cc1cc(C)c2nc(SCCC#N)nc(C)c2c1 | inactive
45 | COC(=O)c1sccc1NC(=O)CC1C(=O)NCCN1C(=O)Nc1ccc(F)cc1F (stereo not drawn) | inactive
46 | Cc1c(C)c2c(OCC(=O)NCCCO)cc3c(c2oc1=O)CCC(C)(C)O3 | inactive

Row | Compound | Potency
47 | CCCCN1Cc2c(nc3cc(-c4ccccc4)[nH]n3c2=O)C1=O | inactive
48 | CC(C)(C)CC(C)(C)NCC(O)COCCOc1ccc(Br)cc1 (stereo not drawn) | 13 µM (active)
49 | O=c1[nH]c2c(c(=O)n1-c1ccccc1)CCO2 | inactive
50 | CC1=CC(C)(C)Nc2ccc(OC(=O)CN3C(=O)C4CCCCC4C3=O)cc21 (stereo not drawn) | inactive
51 | COc1ccc(Cn2c(C(=O)O)c(CNCCc3cccs3)c3ccc(OC)cc32)cc1 | inactive
52 | O=C(COc1ccccc1Cl)Nc1ccc2nc(SCC(=O)N3CCCC3)sc2c1 | inactive
53 | Cc1ccc(C(=O)NC2CCC2)cc1-c1ccc(C(=O)NCC2CC2)cc1 | 11.2 µM (active)
54 | CC(/C=C/c1ccccc1)=N\NC(=O)C1CC1(C)c1ccccc1 (stereo not drawn) | 1.03 µM (active)
55 | Cc1cc2occ(CC(=O)NNC(=O)c3ccccc3F)c2cc1C | inactive
56 | COc1ccc(C(=O)NCCc2ccc(S(N)(=O)=O)cc2)cc1OC | inactive
57 | COc1ccc(OC)c(NC(=O)c2sc3nc(C)cc(C)c3c2N)c1 | inactive
58 | C=CCN(CC=C)S(=O)(=O)c1ccc(C(=O)Nc2nc3c(s2)CCc2ccccc2-3)cc1 | 3.16 µM (active)
59 | CCOC(=O)N1CCN(C(=O)COc2ccc(Br)cc2)CC1 | inactive
60 | COc1ccc(-c2cc(-c3ccccc3)nc3c2COc2ccc(Cl)cc2-3)cc1 | inactive
61 | Cc1ccc(NC(=O)c2oc3ccc(S(=O)(=O)N4CCCCC4)cc3c2C)cc1Cl | inactive
62 | Cc1ccccc1-n1c(SCC(=O)NCc2cccs2)nnc1-c1ccncc1 | inactive
63 | c1ccc2c(NC3C4CC5CC(C4)CC3C5)nc(N3CCOCC3)nc2c1 (stereo not drawn) | inactive
64 | CCN(CC)S(=O)(=O)c1ccc(N(C)Cc2ccc(C(F)(F)F)cc2)nc1 | 4.47 µM (active)
65 | COc1ccc(C)cc1Nc1nc(C)nc2c1oc1ccccc12 | inactive
66 | COCCN(C(=O)C(C)N1C(=O)c2ccccc2C1=O)c1c(N)n(CC(C)C)c(=O)[nH]c1=O (stereo not drawn) | inactive
67 | C=CCNC(=O)C1CC2c3ccccc3C1c1ccccc12 (stereo not drawn) | inactive
68 | Cc1nc2cc3c(cc2s1)OCO3 | inactive
